Experimental findings from PubChem BioAssay (NCATS) are described below.

Several values for one entry are separate records, joined by “and”; a condition that tells them apart may be missing. Identical values can stand only once. Results filed as inconclusive are left out. Activity calls are given as the source filed them. Unless noted, calls come from the whole dose curve.

Vitamin D3 receptor (Homo sapiens), sequence (P11473 whole entry, looked up): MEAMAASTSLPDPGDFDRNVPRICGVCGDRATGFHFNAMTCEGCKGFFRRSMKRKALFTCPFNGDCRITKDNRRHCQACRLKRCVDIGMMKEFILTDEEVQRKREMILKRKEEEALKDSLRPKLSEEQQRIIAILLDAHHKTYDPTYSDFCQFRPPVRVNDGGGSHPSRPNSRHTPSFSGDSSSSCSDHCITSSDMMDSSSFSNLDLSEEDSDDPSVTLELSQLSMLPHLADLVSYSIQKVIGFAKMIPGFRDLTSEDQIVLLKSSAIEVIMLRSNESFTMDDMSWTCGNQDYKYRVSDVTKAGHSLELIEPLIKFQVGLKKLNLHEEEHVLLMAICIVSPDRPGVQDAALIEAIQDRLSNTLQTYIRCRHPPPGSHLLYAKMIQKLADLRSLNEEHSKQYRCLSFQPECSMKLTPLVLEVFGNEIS
Peroxisome proliferator-activated receptor gamma (Homo sapiens), sequence (P37231 whole entry, looked up): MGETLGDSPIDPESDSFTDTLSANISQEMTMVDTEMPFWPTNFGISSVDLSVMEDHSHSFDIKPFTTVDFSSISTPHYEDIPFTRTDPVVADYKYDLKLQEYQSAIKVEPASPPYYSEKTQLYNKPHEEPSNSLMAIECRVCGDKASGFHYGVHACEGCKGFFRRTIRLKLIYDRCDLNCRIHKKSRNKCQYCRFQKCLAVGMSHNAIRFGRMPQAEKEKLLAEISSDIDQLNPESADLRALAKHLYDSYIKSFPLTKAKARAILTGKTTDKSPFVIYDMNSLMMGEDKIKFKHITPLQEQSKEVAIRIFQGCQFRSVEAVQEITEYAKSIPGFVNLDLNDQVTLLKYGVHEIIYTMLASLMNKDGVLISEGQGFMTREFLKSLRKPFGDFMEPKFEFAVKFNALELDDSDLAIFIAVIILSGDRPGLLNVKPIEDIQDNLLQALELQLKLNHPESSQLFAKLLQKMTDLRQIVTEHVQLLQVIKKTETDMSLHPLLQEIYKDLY

The first test addresses Peroxisome proliferator-activated receptor gamma (Homo sapiens) (UniProt P37231). Kind of test: qHTS assay for small molecule agonists of peroxisome proliferator-activated receptor gamma signaling (AID 588536; active = well fitted curve in the direction sought with a large enough effect in the signal ratio, with a control signal flat, not every such curve was filed as active; the % refers to the signal ratio;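 note: 0% = DMSO basal wells and 100% = rosiglitazone at 2 µM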). To be noted: HEK293 PPARg-UAS-bla, beta-lactamase ratio, 16 h, percent of rosiglitazone response, DMSO as zero; series mostly up to 76.7 µM; activation: at the top concentration. The procedure, abridged:
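Test agents, titrated, stimulated HEK293 UAS-bla cells overnight (16 h, 37 C). Substrate CCF4 was then added for two hours at room temperature before fluorescence reading.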
(Quantitative high-throughput screening tests each substance at several concentrations.)
As for `CCOP(=S)(OCC)Oc1ccc2c(C)c(Cl)c(=O)oc2c1`, the “activation” value was 13.3% (inactive).

`CC(C)c1cccc(C(C)C)c1O`: the “activation” value was 1.32% (inactive).

In the case of `O=C1c2ccccc2C(=O)c2ccccc21`, the “activation” value was -1.01% (inactive).

For `C[C@]12CCC(=O)C=C1CC[C@@H]1[C@@H]2CC[C@]2(C)C(=O)CC[C@@H]12`, the result was inactive.

Regarding `Nc1ccccc1C(=O)O`, the “activation” value is 3.5% (inactive).

For the compound `Oc1ccc(Cl)cc1`, the “activation” value is 3.06% (inactive).

Consider `Nc1ccc([As](=O)(O)O)cc1`, for which the “activation” value is -2.33% (inactive).

Consider `O=C(O)CCCc1ccc(N(CCCl)CCCl)cc1`, for which the result was inactive.

The target is the same in a further test. The experiment in a line: qHTS assay for small molecule antagonists of peroxisome proliferator-activated receptor gamma signaling (AID 588537; active = well fitted inhibition curve with a large enough effect in the signal ratio, with a control signal flat, not every such curve was filed as active; the % refers to the signal ratio;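 note: reporter cells co-stimulated with 50 nM rosiglitazone agonist during compound treatment; % of control where 0% means no effect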). The settings on record: HEK293 PPARg-UAS-bla, beta-lactamase ratio, antagonist mode; series mostly up to 76.8 µM; activity, negative = inhibition: at the top concentration. The procedure, abridged:
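PPAR-gamma-UAS-bla HEK293 cells (3000/well, 1% charcoal/dextran-stripped FBS) were preincubated 6-6.5 h at 37 C, given titrated compounds, then stimulated with 50 nM rosiglitazone for 16 h. Beta-lactamase activity was read with CCF4 dye; IC50 came from Hill fits.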
Turning to `CCOP(=S)(OCC)Oc1ccc2c(C)c(Cl)c(=O)oc2c1`, the “activity, negative = inhibition” value was -10.8% (inactive).

Take `O=C1c2ccccc2C(=O)c2ccccc21`: the “activity, negative = inhibition” value is 5.85% (inactive).

On to `O=C1c2ccccc2C(=O)C1C(=O)C(c1ccccc1)c1ccccc1`, for which the “activity, negative = inhibition” value was -14.1% (inactive).

Turning to `Nc1ccccc1C(=O)O`, the “activity, negative = inhibition” value was -1.55% (inactive).

Regarding `Oc1ccc(Cl)cc1`, the “activity, negative = inhibition” value was 13.2% (inactive).

Take `Nc1ccc([As](=O)(O)O)cc1`: the “activity, negative = inhibition” value is 12.5% (inactive).

Consider `O=C(O)CCCc1ccc(N(CCCl)CCCl)cc1`, for which the result was inactive.

In the next test the target is Vitamin D3 receptor (Homo sapiens) (UniProt P11473). The experiment in a line: qHTS assay for small molecule antagonists of vitamin D receptor signaling (AID 588541).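 For activity change, negative = inhibition: receptor activated by calcitriol during compound treatment; % is set by controls: 0 for no effect and ±100 for the full control effect.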 Note: potency is the fitted concentration of half-maximal effect. To be noted: HEK293T VDR-UAS-bla, beta-lactamase ratio, antagonist mode; series mostly up to 76.7 µM; activity change, negative = inhibition: at the top concentration. The procedure, abridged:
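VDR-UAS-bla HEK293T cells (2000/well, 2% charcoal-stripped FBS) were treated with titrated compounds plus 1-alpha,25-dihydroxyvitamin D3 (50 nM or 3 nM final) for 16 h at 37 C. CCF4 beta-lactamase fluorescence was read; Hill fits gave IC50.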
With `CC(C)c1cccc(C(C)C)c1O`, the “activity change, negative = inhibition” value was -1.51% (inactive).

Consider `CC(=O)N1CCN(c2ccc(OC[C@H]3CO[C@](Cn4ccnc4)(c4ccc(Cl)cc4Cl)O3)cc2)CC1`, for which the Potency was 44.7 µM (active).

For the compound `O=C1c2ccccc2C(=O)c2ccccc21`, the “activity change, negative = inhibition” value is 4.22% (inactive).

As to `[N-]=[N+]=CC(=O)OC[C@H](N)C(=O)O`, the “activity change, negative = inhibition” value is 0.819% (inactive).

As for `Nc1ccccc1C(=O)O`, the “activity change, negative = inhibition” value was -5.65% (inactive).

In the case of `Oc1ccc(Cl)cc1`, the “activity change, negative = inhibition” value is -1.25% (inactive).

Consider `Nc1ccc([As](=O)(O)O)cc1`, for which the “activity change, negative = inhibition” value is 4.81% (inactive).

As to `O=C(O)CCCc1ccc(N(CCCl)CCCl)cc1`, the Potency entry is “inactive”.

The target is the same in a further test. Kind of test: qHTS assay for small molecule agonists of vitamin D receptor signaling (AID 588543).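 Note: 0% = DMSO basal and 100% = reference agonist control.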 The settings on record: HEK293T VDR-UAS-bla, beta-lactamase ratio, 16 h; series mostly up to 76.8 µM; activation: at the top concentration. The method in brief:
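Measured: β-lactamase reporter activity (CCF4, 405 nm excitation, 460/530 nm emission) in HEK293T VDR-UAS-bla cells after 16 h compound exposure at 37 °C. Normalization against 50 nM 1α,25-dihydroxyvitamin D3 and DMSO; Hill-fit EC50.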
As to `CC(C)c1cccc(C(C)C)c1O`, the “activation” value is 0.608% (inactive).

In the case of `O=C1c2ccccc2C(=O)c2ccccc21`, the “activation” value was 1.54% (inactive).

With `CN1C[C@H](C(=O)N[C@]2(C)O[C@@]3(O)[C@@H]4CCCN4C(=O)[C@H](Cc4ccccc4)N3C2=O)C=C2c3cccc4[nH]cc(c34)C[C@H]21`, the “activation” value is 5.83% (inactive).

As to `[N-]=[N+]=CC(=O)OC[C@H](N)C(=O)O`, the “activation” value is -1.33% (inactive).

With `Nc1ccccc1C(=O)O`, the “activation” value is -1.08% (inactive).

`Oc1ccc(Cl)cc1`: the “activation” value was 1.28% (inactive).

On to `Nc1ccc([As](=O)(O)O)cc1`, for which the “activation” value is 3.97% (inactive).

Consider `O=C(O)CCCc1ccc(N(CCCl)CCCl)cc1`, for which the outcome was inactive.

Test system in a further test: not listed separately
The experiment in a line: qHTS assay for small molecule agonists of retinoid X receptor alpha signaling (AID 588544). The settings on record: HEK293T RXRa-UAS-bla, beta-lactamase reporter, 18 h; 530 nm emission.
As to `CC(C)c1cccc(C(C)C)c1O`, the max response is -14.1%.

With `O=C1c2ccccc2C(=O)c2ccccc21`, the max response was -19.1%.

`O=C(Oc1ccccc1)c1ccccc1O`: the max response was determined as 23.5%.

Regarding `[N-]=[N+]=CC(=O)OC[C@H](N)C(=O)O`, the max response is -12%.

As for `Oc1ccccc1`, the max response is -13.8% and -5.05%.

As to `O=C1c2ccccc2C(=O)C1C(=O)C(c1ccccc1)c1ccccc1`, the max response is -20.8%.

`Nc1ccccc1C(=O)O`: the max response is -3.98%.

Consider `Oc1ccc(Cl)cc1`, for which the max response was -11.6%.

For the compound `Nc1ccc([As](=O)(O)O)cc1`, the max response is -10%.

With `O=C(O)CCCc1ccc(N(CCCl)CCCl)cc1`, the max response was 15.5% and 20.9%.
